Source: PubChem
The sample as a whole holds a higher share of hits than the screen did.
HT1080 IDH1KD tx = toxicity to HT-1080 IDH1 knockdown cells (counter line). HT-1080 IDH1 knockdown viability, ATP luminescence, 48 h. Potency, µM (highest dose often 46.1 µM), for inactives: at the top dose activity, negative = toxicity, actives largely listed as cytotoxic. hit rate 2% among 360,000;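 also: potency is read from the fitted curve at half-maximal effect; 0% = DMSO wells and -100% = cell-free medium wells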
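After a 2 h attachment period, IDH1KD HT-1080 cells took pin-transferred compound for 48 h at 37 °C; ATP-based luminescence after 10 min room-temperature reagent incubation reported viability.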
TDP1 cell CPT = growth inhibition of DT40 Tdp1-/-;hTDP1 cells with camptothecin (screen for TDP1 inhibitors) | chicken DT40 Tdp1-/-;hTDP1 cells + 20 nM CPT, ATP luminescence, 48 h | Potency, µM (series often up to 46.2 µM), without a hit: at the top dose activity change, negative = growth inhibition, hits mostly inhibitors | hit rate 12% among 420,000 | AID 686979; also: potency is read from the fitted curve at half-maximal effect; nearly all actives have a fitted effect of over 55% in size
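Cell growth measured by CellTiter-Glo luminescence after a minimum 48 h, 37 C compound exposure with 20 nM CPT in Tdp1-knockout DT40 cells stably expressing hTDP1, seeded 400/well; qHTS titration format.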
HT1080-NT tox = kills 2HG-producing HT-1080-NT fibrosarcoma cells. HT-1080-NT fibrosarcoma viability, CellTiter-Glo ATP luminescence, 48 h. hit rate 1.6% among 360,000. Potency, µM (highest dose often 46.1 µM), inactives show at the top dose activity, negative = less viability, usual class: cytotoxic;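 also: NT is the 2HG producing partner of a matched IDH1 knockdown line; potency is read from the fitted curve at half-maximal effect; 0% = DMSO-treated cells and -100% = media-only wells without cells; nearly all actives have a fitted effect of over 55% in size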
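A 48-hour cytotoxicity screen used HT-1080-NT cells plated 2 hours before compound delivery. ATP-based CellTiter-Glo luminescence measured viability, normalized to DMSO and no-cell controls.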
DT40 TDP1 no CPT = qHTS for Inhibitors of human tyrosyl-DNA phosphodiesterase 1 (TDP1): qHTS in cells in absence of CPT. Potency, µM (series often up to 46.2 µM), without a hit: top-dose activity change, negative = growth inhibition, actives largely listed as inhibitors. DT40 Tdp1-/- hTDP1 cells, no CPT, ATP luminescence, 48 h. AID 686978, 2013. hit rate 15% among 420,000; also: potency is read from the fitted curve at half-maximal effect; nearly all actives have a fitted effect of over 55% in size
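Camptothecin absent (DMSO only). Human TDP1-complemented DT40 knockout cells, 400 cells/well, 37 °C for minimum 48 hr; ATP measured via CellTiter-Glo, 30 min dark incubation, luminescence.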
IL-1B inflam inh = inhibitors of inflammasome signaling (IL-1 beta secretion); THP-1 LPS/ATP IL-1B secretion, AlphaLISA, 16 h; hits give low values; activity change, % at 57.5 µM; hit rate 4.7% among 360,000; AID 743279; in the data active = activity change below about -50%; inconclusive = mostly about -30% to -49%
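Secreted IL-1B measured by AlphaLISA bead assay after 16 h compound exposure of THP-1 cells; compounds (final up to 57.5 uM) added 1 h before LPS (250 ng/mL) and ATP (1.25 mM) stimulation; lower signal means less secretion.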
ALOX12 inh = inhibitors of human 12S-lipoxygenase ALOX12; AID 1671190; P18054; hit rate 1.1% among 580,000; Potency, µM (titrated, usually from 108 µM), inactives show at the highest dose activity change, negative = inhibition, hits mostly inhibitors; purified 12hLO, xylenol orange hydroperoxide absorbance; also: potency is read from the fitted curve at half-maximal effect
Target sequence (P18054 whole entry, looked up): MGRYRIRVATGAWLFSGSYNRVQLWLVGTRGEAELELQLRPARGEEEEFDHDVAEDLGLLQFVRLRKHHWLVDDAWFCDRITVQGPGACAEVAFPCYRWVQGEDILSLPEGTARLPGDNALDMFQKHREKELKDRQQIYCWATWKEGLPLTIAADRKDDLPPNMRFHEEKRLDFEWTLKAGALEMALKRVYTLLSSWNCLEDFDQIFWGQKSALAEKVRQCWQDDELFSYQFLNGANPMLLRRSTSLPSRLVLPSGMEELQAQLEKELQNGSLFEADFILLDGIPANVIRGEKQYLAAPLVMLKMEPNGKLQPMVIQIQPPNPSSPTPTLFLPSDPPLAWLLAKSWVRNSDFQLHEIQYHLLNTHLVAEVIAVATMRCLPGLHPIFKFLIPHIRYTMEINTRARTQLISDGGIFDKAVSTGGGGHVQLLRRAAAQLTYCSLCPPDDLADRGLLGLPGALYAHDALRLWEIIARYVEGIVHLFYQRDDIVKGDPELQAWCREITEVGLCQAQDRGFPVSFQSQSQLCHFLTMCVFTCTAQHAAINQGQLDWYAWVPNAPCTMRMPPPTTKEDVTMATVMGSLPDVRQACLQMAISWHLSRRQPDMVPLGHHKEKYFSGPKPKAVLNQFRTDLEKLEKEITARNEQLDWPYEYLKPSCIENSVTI
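Purified human 12hLO at 150 nM in 25 mM Hepes, 0.01% Triton X-100, pH 7.0, preincubated 15 min at room temperature with compound. Reaction started with 40 uM arachidonic acid, 30 min at room temperature. Hydroperoxide measured by Fe-xylenol orange, 573/405 nm absorbance ratio.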
An asterisk follows results filed as active; i = inactive; ? = inconclusive; / = no result shown; [ ] = dose if it differs, or a comment. Unless noted, calls follow the shape of the dose curve; as a rule, active = well fitted curve in the direction sought with a large enough effect; inconclusive = small, poorly fitted or top-dose-only effect, or another doubt; inactive = no such curve, though single readings can be large; an effect the other way counts as inactive or inconclusive. Unless noted, % is scaled to controls: 0 for no effect and ±100 for the full control effect.

SMILES | HT1080 IDH1KD tx | TDP1 cell CPT | HT1080-NT tox | DT40 TDP1 no CPT | IL-1B inflam inh | ALOX12 inh
Cc1ccc(C(C)C)c(OCc2nn(CC(=O)c3ccc(OC(F)F)cc3)c3[n+]2CCCCC3)c1 | 18.4µM* | 0.581µM* | 14.6µM* | 0.581µM* | -107.4* | /
COc1ccc(N2CCN(C(=O)C(C)n3nc(C)c4sc5ccccc5c4c3=O)CC2)cc1 (stereo unspecified) | / | ? | / | 16.4µM* | / | -22.2%
COc1ccc(CNc2ncc(-c3ccc(F)cc3)n2C)cc1OC | -9.4% | ? | -10.1% | 23.1µM* | -11.9 | ?
CCC(C)NCCOc1ccc(C)cc1[N+](=O)[O-] (stereo unspecified) | 5.1% | 0.5% | 3.0% | -20.8% | -53.6* | ?
Cc1ccccc1NC(=S)NC(NC(=O)COc1ccccc1)C(Cl)(Cl)Cl (stereo unspecified) | -9.6% | ? | -11.0% | ? | 0.0 | ?
O=C(NNc1nc(-c2ccccc2)cs1)c1cccs1 | ? | ? | ? | 23.1µM* | -2.9 | -9.3%
CC12CCC(=O)N1C(C(=O)Nc1nc3ccccc3s1)CS2 (stereo unspecified) | -3.3% | -2.1% | -0.3% | -1.7% | 1.4 | 0.0%
CC1(C)[C@H]2CC[C@@H](CNC(=O)c3cccc(Cl)c3)[C@@H]1C2 | / | / | / | / | / | -3.9%[176 µM]
CCOc1ccc(C(C(=O)NC2CCCC2)N(Cc2ccccc2)C(=O)c2nsc(Cl)c2Cl)cc1 (stereo unspecified) | -26.6% | 20.6µM* | ? | 18.4µM* | ? | -10.5%
Fc1cccc(/C=N/Nc2ncnc3nc[nH]c23)c1 | -18.6% | -3.0% | -2.4% | -18.0% | -97.5* | 13.0%
COc1cccc(CNC(=O)c2cc3cc(C)ccc3[nH]2)c1 | / | / | / | / | / | 0.9%
O=C(O)CCn1cc(/C=C/C(=O)c2ccc(Cl)cc2)c(-c2ccc(Br)cc2)n1 | ? | 16.4µM* | -29.1% | 23.1µM* | -92.8* | ?
CC(C)OC(=O)c1ccc(COC(=O)c2cccc(-c3nnc(-c4ccccc4)o3)c2)cc1 | 16.1% | -25.4% | 18.7% | ? | 11.9 | -4.2%
CC(NC(=O)c1ccc2nc(CCc3ccccc3)oc2c1)c1ccccc1 (stereo unspecified) | / | 20.6µM* | / | ? | / | 8.9%
CC(C)(C)c1ccc(/C=N/Nc2ccc(S(=O)(=O)Nc3ccccc3)cc2[N+](=O)[O-])cc1 | / | / | / | / | / | 37.5%
COc1cc2c3nnc(-c4ccc(F)cc4)c-3cn(Cc3cccc(F)c3)c2cc1OC | -28.0% | 2.31µM* | ? | 2.59µM* | -2.7 | /
COC(=O)c1ccc(OCC(O)CN(CC(C)C)CC(C)C)cc1 (stereo unspecified) | -10.2% | ? | -8.4% | 29.1µM* | 10.1 | 0.0%
COCCNC(=O)c1ccc2c(=O)n(CCOC)c(SCC(=O)c3c[nH]c4ccccc34)nc2c1 | / | 23.1µM* | / | 13µM* | / | 12.3%
COc1ccc(NC(=O)CSc2ccc(-c3ccco3)nn2)cc1OC | 0.0% | 16.4µM* | -9.7% | 10.3µM* | i | 5.5%
CCCCN1C(C)=NS(=O)(=O)c2cc(C(=O)Nc3ccc(OCC)cc3)ccc21 | / | / | / | / | / | -12.9%
COc1ccc2c(c1)c1c(c(=O)n(-c3ccccc3C)c(=O)n1Cc1cccc(C(F)(F)F)c1)n2C | / | 3.66µM* | / | 3.66µM* | / | -11.6%
CC(C)CCN1C[C@@H]2C(=O)N(Cc3ccc4c(c3)OCO4)C(=O)[C@@H]2C1 | / | / | / | / | / | 14.1%
O=C(c1cccnc1CCC1COc2ccccc2O1)N1CCCC1 (stereo unspecified) | / | / | / | / | / | -5.5%
O=C(Nc1ccc2c(c1)oc1ccccc12)N1CCOCC1 | -8.0% | -3.1% | -1.6% | ? | -0.1 | -6.8%
O=C(Cn1c(SCc2ccc(F)cc2)nc2cccnc21)Nc1ccccc1F | / | ? | / | 25.9µM* | / | -19.6%
SMILES | HT1080 IDH1KD tx | TDP1 cell CPT | HT1080-NT tox | DT40 TDP1 no CPT | IL-1B inflam inh | ALOX12 inh
Cc1c(C(=O)N2CCN(c3ccc(C(F)(F)F)cn3)CC2)oc2ccccc12 | -5.0% | 23.1µM* | -0.5% | 18.4µM* | 25.9 | 0.0%
CC1CCN(C(=O)COc2ccc(Cl)cc2C(N)=O)CC1 | / | / | / | / | / | 32.6%
COc1ccc(CCNC(=O)c2c(C)noc2-c2cccs2)cc1 | / | / | / | / | / | 10.5%
COc1ccc(C(=O)N2CC[C@@H]3NC(=O)[C@H]4C[C@H](NC(=O)C5CCCCC5)CN4C(=O)[C@H]32)cc1 | / | / | / | / | / | -1.5%
Cc1cc(Br)ccc1N=C1C(=O)Nc2ccccc21 | 7.6% | 7.1% | -2.1% | -5.9% | 28.7 | -10.6%
NC(=O)C1CCN(C(=O)c2ccc3ccccc3n2)CC1 | / | / | / | / | / | 27.8%
CCOC(=O)c1sc(Nc2nc3c(OC)cccc3s2)nc1C | / | / | / | / | / | -4.2%
Cc1ccccc1NC(=O)CCc1ncc(-c2c(F)cccc2F)o1 | / | / | / | / | / | 24.6%
CC1=C(C(=O)Nc2ccc(C)cn2)C(c2cccc(Oc3ccccc3)c2)C2=C(CCCC2=O)N1 (stereo unspecified) | / | / | / | / | / | -12.3%
Cc1nc2ccccc2n1CC(O)COc1ccccc1Cl (stereo unspecified) | -12.2% | 18.4µM* | -12.8% | 9.2µM* | -8.4 | 11.2%
COc1ccc2cc1Oc1ccc(cc1)C[C@H]1c3c(cc4c(c3Oc3cc5c(cc3OC)CCN(C)[C@@H]5C2)OCO4)CCN1C | 20.6µM* | 6.51µM* | 16.4µM* | 5.8µM* | ? | 85.3%
Cc1ccc(Nc2nc(-c3cc4cc([N+](=O)[O-])ccc4oc3=O)cs2)cc1 | / | / | / | / | / | 16.0%
CCc1nc2ccc(C(=O)N3CCN(C(=O)c4ccco4)CC3)cn2c1N(CC)Cc1cccc(Br)c1 | -0.3% | 14.6µM* | -17.2% | 23.1µM* | -9.9 | 4.4%
Cc1[nH]c(C)c(S(=O)(=O)Nc2ccc(OC(F)(F)F)cc2)c1C(=O)N1CCCCC1 | -18.4% | 20.6µM* | -15.8% | 16.4µM* | ? | -2.7%
CCCn1cc(S(=O)(=O)c2ccccc2)c(=O)c2cc(F)c(N3CCCC3)cc21 | / | ? | / | ? | / | -17.2%
Cc1ccc(CCNC(=O)CCc2nc(CS(=O)(=O)c3ccccc3)no2)cc1 | / | / | / | / | / | 2.9%
O=C(Nc1nnc(-c2ccc(F)cc2)o1)c1cccc([N+](=O)[O-])c1 | ? | 3.66µM* | -24.9% | 3.26µM* | 95.4 | -9.4%
COc1ccc(CNC(=O)c2ccc3noc(-c4ccccc4)c3c2)cc1OC | / | / | / | / | / | -10.7%
CC(C)CN1C(=O)c2ccccc2C(C(=O)Nc2ccc(C(N)=O)cc2)C12CCCC2 (stereo unspecified) | / | / | / | / | / | -0.8%
Cc1cc(C2CCCN2C(=O)c2cc(C)c(C)c(S(N)(=O)=O)c2)on1 (stereo unspecified) | / | / | / | / | / | 67.0%
